Results published in paper PMC5540273 (PLoS ONE, 2017).
Where two headings read alike, the source gives them in different places.

Experiments:
Settings in all cases: n = 1
FLT3 = test system: FLT3
FLT4 = test system: FLT4
FRK = test system: FRK
FYN = test system: FYN
GAK = test system: GAK
GCN2(Kin.Dom.2,S808G) = test system: T1, GCN2(Kin.Dom.2,S808G)
T1 construct: gene EIF2AK4

GRK1 = test system: GRK1
GRK2 = test system: T2, GRK2
T2 construct: gene ADRBK1

GRK3 = test system: T3, GRK3
T3 construct: gene ADRBK2

GRK4 = test system: GRK4
[1] = concentration: 1 μM, replicates: in singlicate
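Note: KINOMEscan kinase panel screen.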

Row | SMILES | %Inh (FLT3; [1]) [%] | %Inh (FLT4; [1]) [%] | %Inh (FRK; [1]) [%] | %Inh (FYN; [1]) [%] | %Inh (GAK; [1]) [%] | %Inh (GCN2(Kin.Dom.2,S808G); [1]) [%] | %Inh (GRK1; [1]) [%] | %Inh (GRK2; [1]) [%] | %Inh (GRK3; [1]) [%] | %Inh (GRK4; [1]) [%] | %Inh (FLT3; 1 µM) [%] | %Inh (FLT4; 1 µM) [%] | %Inh (FRK; 1 µM) [%] | %Inh (FYN; 1 µM) [%] | %Inh (GAK; 1 µM) [%] | %Inh (GCN2(Kin.Dom.2,S808G); 1 µM) [%] | %Inh (GRK1; 1 µM) [%] | %Inh (GRK2; 1 µM) [%] | %Inh (GRK3; 1 µM) [%] | %Inh (GRK4; 1 µM) [%]
1 | Fc1cc(Cl)ccc1Nc1ccnc2cc(-c3ccc(CN4CCCCC4)o3)ccc12 [GW560116] | 0 | 0 | 4 | 18 | 35 | 0 | 0 | 0 | 18 | 0 | – | – | – | – | – | – | – | – | – | –
2 | O=C(Nc1ccc2c(c1)OCO2)NC1CCN(c2ccnc(Nc3ccc(F)cc3)n2)C1 (stereo not shown) [GSK1379724] | 0 | 0 | 11 | 9 | 0 | 6 | 0 | 0 | 93.7 | 0 | – | – | – | – | – | – | – | – | – | –
3 | C[C@@H]1CCCCN1c1cc(-c2ccc3c(N)n[nH]c3c2)nc(N)n1 [GSK2258759] | 0 | 0 | 5 | 19 | 14 | 0 | 0 | 0 | 0 | 0 | – | – | – | – | – | – | – | – | – | –
4 | O=C1NC(=O)C(N2CCc3ccccc32)=C1c1ccccc1Cl [SB-373598] | 2 | 20 | 20 | 18 | 0 | 4 | 19 | 0 | 0 | 24 | – | – | – | – | – | – | – | – | – | –
5 | Clc1cc(Cl)cc(Nc2ccnc(Nc3cc(Cl)cc(Cl)c3)n2)c1 [GSK175726] | 0 | 0 | 45 | 8 | 30 | 0 | 100 | 0 | 7 | 0 | – | – | – | – | – | – | – | – | – | –
6 | Cc1ccc(C(=O)Nc2ccc(Nc3ccnc4cc(-c5ccccn5)ccc34)cc2O)cc1.Cl [GW440146] | 0 | 0 | 48 | 41 | 7 | 12 | 0 | 0 | 24 | 0 | – | – | – | – | – | – | – | – | – | –
7 | CS(=O)(=O)c1ccc(-c2nc3n(c2-c2ccncc2)CCC3)cc1 [SKF-105942] | 0 | 0 | 16 | 12 | 7 | 9 | 7 | 0 | 24 | 23 | – | – | – | – | – | – | – | – | – | –
8 | NC(=O)c1nnc2ccccc2c1N | 15 | 5 | 0 | 0 | 24 | 13 | 12 | 67 | 13 | 28 | – | – | – | – | – | – | – | – | – | –
9 | CN1C(=O)C(Nc2ccc(Cl)c(C(=O)O)c2)=C(c2ccc(Cl)cc2)C1=O [SB-404290] | 0 | 0 | 0 | 0 | 14 | 9 | 12 | 0 | 4 | 19 | – | – | – | – | – | – | – | – | – | –
10 | COC(=O)c1c(-c2ccccc2)c2cc(OC)ccc2c(=O)n1Cc1ccccc1 | 8 | 9 | 45 | 0 | 6 | 2 | 0 | 0 | 1 | 0 | – | – | – | – | – | – | – | – | – | –
11 | COc1cc2nccc(Nc3ccc(NC(=O)c4ccc(C)cc4)c(O)c3)c2cc1OC.Cl [GW440132] | 0 | 0 | 25 | 17 | 11 | 0 | 0 | 0 | 29 | 0 | – | – | – | – | – | – | – | – | – | –
12 | COc1ccccc1-c1ccc2c(NC(=O)C3CC3)n[nH]c2n1 [SB-711239] | 5 | 0 | 0 | 5 | 14 | 10 | 13 | 0 | 0 | 28 | – | – | – | – | – | – | – | – | – | –
13 | CC1=C(C(=O)Nc2cc3cn[nH]c3cc2F)C(c2ccc(C(F)(F)F)cc2)CC(=O)N1 (stereo not shown) [GSK429286] | 0 | 11 | 18 | 26 | 0 | 14 | 5 | 27 | 73 | 10 | – | – | – | – | – | – | – | – | – | –
14 | Cc1ccc(NC(=O)Nc2cccc(C(F)(F)F)c2)cc1 [GSK955403] | – | – | – | – | – | – | – | – | – | – | 59 | 12 | 0 | 0 | 0 | 0 | 2 | 0 | 0 | 0
15 | CC(=O)Nc1nc2cnc(Nc3cc(NC(=O)c4cccc(CCC#N)c4)ccc3C)nc2s1 | 0 | 30 | 83 | 4 | 7 | 0 | 0 | 0 | 0 | 0 | – | – | – | – | – | – | – | – | – | –
16 | CC(C)(C)c1ccc(C(=O)Nc2cn3cc(Cl)ccc3n2)cc1 | 70 | 0 | 12 | 99.3 | 0 | 36 | 10 | 0 | 0 | 0 | – | – | – | – | – | – | – | – | – | –
17 | Cl.NC(=O)c1cccc(Nc2nccc(Nc3ccc(Oc4cccc(Cl)c4)c(Cl)c3)n2)c1 [GW659008] | 54 | 0 | 24 | 59 | 43 | 11 | 0 | 0 | 18 | 15 | – | – | – | – | – | – | – | – | – | –
18 | O=S(=O)(c1ccc(-c2ccnc3[nH]ccc23)cc1)N1CCCC1 [GSK846226] | 0 | 0 | 0 | 25 | 28 | 0 | 0 | 0 | 0 | 0 | – | – | – | – | – | – | – | – | – | –
19 | Cc1cccc(-c2nc(Nc3cccc(C(N)=O)c3)c3ccccc3n2)n1 [GW876019] | 0 | 10 | 16 | 0 | 0 | 0 | 14 | 0 | 0 | 0 | – | – | – | – | – | – | – | – | – | –
